Assay outcomes deposited in PubChem BioAssay by National Center for Advancing Translational Sciences (NCATS).
Pol beta inh: inhibitors of human DNA polymerase beta. P06746. Pol beta primer extension/strand displacement, fluorescence kinetic. Potency, µM (top dose mostly 114 µM), hits mostly inhibitors. 340,000 tested, 1.3% active
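Enzyme-only controls used 10 nM Pol beta; buffer lacking enzyme served as negative control. Compound preincubated 15 min, then 50 nM substrate added; 0 and 10 min reads at room temperature.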
FEN1 inh: human FEN1 inhibition. P39748. Recombinant FEN1 flap cleavage, fluorescence, 15 min. Potency, µM (series often up to 114 µM), hits mostly inhibitors. 390,000 tested, 0.35% active; note: nearly all actives have a fitted effect of over 65% in size
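Nuclease activity of 10 nM FEN1 was measured after 15 min of room-temperature exposure to titrated compounds, by adding 50 nM flap substrate and reading plates at 0 and 15 min.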
POLK inh: blocks human DNA polymerase kappa activity. purified Pol kappa, fluorescent DNA synthesis assay, 10 min. Potency, µM (highest dose often 107 µM), most hits filed as inhibitors. 400,000 tested, 0.53% active
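Inhibition of 10 nM Pol kappa is measured by a fluorescent read-out at 0 and 10 min following addition of 50 nM substrate (final), with a 15-min room-temperature compound preincubation.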
POLH inh: blocks human DNA polymerase eta activity; Q9Y253; recombinant Pol eta, fluorescent DNA replication assay; Potency, µM (doses to about 114 µM), actives largely listed as inhibitors; 390,000 tested, 1.2% active; AID 588591
Target sequence (Q9Y253 whole entry, looked up): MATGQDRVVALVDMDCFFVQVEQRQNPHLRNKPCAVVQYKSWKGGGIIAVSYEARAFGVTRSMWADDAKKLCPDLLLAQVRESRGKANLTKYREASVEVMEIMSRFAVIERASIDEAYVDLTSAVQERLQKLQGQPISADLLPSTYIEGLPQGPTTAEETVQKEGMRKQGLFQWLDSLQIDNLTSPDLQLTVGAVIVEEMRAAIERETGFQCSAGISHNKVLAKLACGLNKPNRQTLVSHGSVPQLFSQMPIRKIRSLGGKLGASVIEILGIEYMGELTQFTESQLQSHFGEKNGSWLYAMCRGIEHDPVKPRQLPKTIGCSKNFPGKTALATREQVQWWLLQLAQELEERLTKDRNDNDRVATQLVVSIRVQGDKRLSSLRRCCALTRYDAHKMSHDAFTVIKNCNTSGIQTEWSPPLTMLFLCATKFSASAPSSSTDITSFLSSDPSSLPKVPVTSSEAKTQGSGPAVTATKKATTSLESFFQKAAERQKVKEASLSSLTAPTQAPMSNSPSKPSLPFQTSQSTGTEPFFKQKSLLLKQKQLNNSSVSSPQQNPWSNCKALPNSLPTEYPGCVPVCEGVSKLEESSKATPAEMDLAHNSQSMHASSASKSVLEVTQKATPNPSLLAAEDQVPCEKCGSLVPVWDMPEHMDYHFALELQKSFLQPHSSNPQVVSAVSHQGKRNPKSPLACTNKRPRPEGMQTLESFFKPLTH
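Fluorescent replication assay: 50 nM final substrate added after a 15 min room-temperature compound preincubation with 10 nM enzyme. Signal taken at 0 min and again at 10 min.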
Pol iota inh: inhibitors of human DNA polymerase iota | 390,000 tested, 1% active | Pol iota fluorescent replication assay, 10 min | AID 588590 | Potency, µM (titrated, usually from 115 µM), usual class: inhibitors | Q9UNA4
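Pol iota at 10 nM preincubated 15 min with compounds at room temperature; reaction started with fluorescent substrate, 50 nM final. Fluorescence read kinetically at 0 and 10 min; buffer-only wells as negative control.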
WRN inhibitor: WRN helicase (human) inhibition; WRN helicase unwinding, fluorescent forked duplex, kinetic; Potency, µM (titrated, usually from 114 µM), usual class: inhibitors; 360,000 tested, 0.46% active; AID 651768; note: nearly all actives have a fitted effect of over 55% in size
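WRN at 20 nM final was preincubated with compound for 15 min at room temperature; reaction started with 100 nM forked duplex oligonucleotide carrying fluorophore and quencher plus 2 mM ATP (final). Unwinding followed kinetically by red fluorescence (ex 525/em 598 nm).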
Each line names hits and unclear results; the compound was inactive in the other large screens; ! = not active in a repeat. An excerpt weighted towards active compounds, which were near 2.4% of everything screened. Calls come from the whole dose curve; as a rule, active = well fitted curve in the direction sought with a large enough effect; inconclusive = small, poorly fitted or top-dose-only effect, or another doubt; inactive = no such curve, though single readings can be large; an effect the other way counts as inactive or inconclusive.

O=S(=O)(c1ccc(-c2ccon2)s1)N1CCN(c2ccncc2)CC1	Pol iota inh 40µM
Cc1cccn2c(=O)c3cc(C(=O)NCCc4ccccc4)sc3nc12	Pol beta inh 14µM, POLH inh inconclusive, Pol iota inh inconclusive
COc1ccc(C)cc1NC(=O)NNC(=O)c1cc2ccccc2cc1O	Pol beta inh 79.4µM
O=C(c1ccc(OCc2cn3ccccc3n2)cc1)N1CCN(S(=O)(=O)c2ccccc2F)CC1	POLH inh inconclusive, Pol iota inh 79µM (no result: Pol beta inh)
O=C(Nc1ccccc1F)C1CCCN(S(=O)(=O)c2ccc(-n3cnnn3)cc2)C1 (stereo not given)	none
CC(C)c1ccc(Cn2cnc3c(cnn3C(C)(C)C)c2=O)cc1	none (no result: Pol beta inh, POLH inh, WRN inhibitor)
Cc1ccc(S(=O)(=O)c2ncccc2[N+](=O)[O-])cc1	WRN inhibitor 50.1µM
CCc1ccc(/C(C)=N/NC(=O)CNC(=O)/C=C/c2ccccc2OC)cc1	none
O=C(Nc1ccc(NC(=S)NC(=O)c2cccs2)cc1)c1ccco1	Pol beta inh inconclusive, FEN1 inh inconclusive, POLK inh inconclusive, POLH inh 79.4µM, Pol iota inh 35.5µM, WRN inhibitor inconclusive
Cc1ccc(C=C2C(=O)c3ccccc3C2=O)s1	POLH inh inconclusive, Pol iota inh 25µM, WRN inhibitor inconclusive
COc1ccc(S(=O)(=O)N(CCc2ccccc2)CC(=O)Nc2cc(Cl)ccc2C)cc1	FEN1 inh inconclusive, POLK inh inconclusive, Pol iota inh 89µM (no result: WRN inhibitor)
C=C1C=C(C(F)F)n2ncc(C(=O)NC(C)CC)c2N1 (stereo not given)	none (no result: Pol beta inh, POLH inh, WRN inhibitor)
CCCCN=C1NN=C(c2ccc3c(c2)OCCO3)CS1	none
CCc1cccc(NC(c2nnc(-c3ccccc3)o2)c2ccc(F)cc2Cl)c1 (stereo not given)	Pol beta inh inconclusive (no result: WRN inhibitor)
NC(=O)SCC(=O)Nc1ccc(Cl)c(Cl)c1	Pol iota inh inconclusive, WRN inhibitor inconclusive
CC(=O)c1ccc(NC(=O)c2ccc3snnc3c2)cc1	Pol beta inh 25µM, POLH inh inconclusive, Pol iota inh inconclusive
CCOc1ccc(S(=O)(=O)N2CCN(c3nc(-c4ccccc4)nc4ccccc34)CC2)cc1OCC	none (no result: Pol beta inh, POLH inh, WRN inhibitor)
O=C(/C=C/c1ccccc1)NCCO	none (no result: Pol beta inh, FEN1 inh, POLH inh, Pol iota inh, WRN inhibitor)
O=C(N/N=C/c1cc(Br)c(Br)o1)C(O)c1ccccc1 (stereo not given)	Pol beta inh 22µM, POLH inh 50µM, Pol iota inh inconclusive, WRN inhibitor inconclusive
CCOC(=O)c1c(C)oc2nc(C)nc(N3CCN(c4cccc(C(F)(F)F)c4)CC3)c12	Pol beta inh inconclusive (no result: WRN inhibitor)
CCCC[C@]12Cc3ccccc3C(O1)c1c(c3ccccc3oc1=O)O2	none (no result: FEN1 inh, POLK inh, POLH inh, Pol iota inh, WRN inhibitor)
COc1cccc(CNC(=O)C2CCN(c3ncnc4c3nc3n4CCCCC3)CC2)c1	Pol beta inh 100µM!, Pol iota inh inconclusive
COc1ccc(NC(=O)CNC(=O)Cn2c(C)cc3ccccc3c2=O)cc1OC	Pol beta inh 31.6µM
COc1ccc(C)cc1NC(=O)Cn1c(=O)cc(C)c2c(C)nn(C)c21	none (no result: POLH inh, WRN inhibitor)
COC(=O)C(NC(=O)CCc1c(C)nc2c(-c3ccccc3)c(C)nn2c1C)C(C)C (stereo not given)	none (no result: WRN inhibitor)
CC(C)(CC(=O)OCC(=O)Nc1ccc(F)c(Cl)c1)CC1=NS(=O)(=O)c2ccccc2N1	none (no result: WRN inhibitor)
CN(C)c1ccc(/C=C/C=C2/SC(=S)N(c3ccccc3)C2=O)cc1	Pol iota inh inconclusive, WRN inhibitor inconclusive
CC(=O)[C@@]1(O)[C@H](C)CC2C3CC=C4CC(OP(=O)(O)O)CC[C@]4(C)C3CC[C@@]21C (stereo not given in full)	Pol beta inh 50.1µM, FEN1 inh inconclusive
Cc1cn2c(=O)cc(COC(=O)c3cccc(NC(=O)COc4ccccc4Cl)c3)nc2s1	none (no result: WRN inhibitor)
C=CCOC(=O)c1[nH]c2c(c1C)C(=O)CC(c1ccco1)C2 (stereo not given)	Pol beta inh 12.6µM, POLK inh inconclusive, POLH inh 25.1µM, Pol iota inh inconclusive, WRN inhibitor inconclusive
O=C(Nc1cc(C(F)(F)F)ccc1Cl)C1CCN(c2nnc(-n3cccc3)s2)CC1	Pol beta inh 4µM, POLH inh inconclusive, Pol iota inh inconclusive
